In PubChem BioAssay (NCATS):
Records with an inconclusive call do not appear. Where a call stands in place of a potency, no number is given. Active and inactive are the calls of the source. Calls follow the shape of the dose curve; as a rule, active = well fitted cell-killing curve with a large enough effect; inconclusive = small, poorly fitted or top-dose-only effect; inactive = flat fitted curve, though single readings scatter.

test: SDT Cancer Cell Toxicity qHTS against the NCATS CANVASS Library (AID 1347365); conditions: SDT dog glioma viability, ATP luminescence, 72 h; series mostly up to 46.1 µM; also: nearly all actives have a fitted effect of over 60% in size
From the text: Natural products and their derivatives continue to be wellsprings of nascent therapeutic potential. However, many laboratories have limited resources for biological evaluation, leaving their previously isolated or synthesized compounds largely or completely untested. To address this issue, the Canvass library of natural products was assembled (https://tripod.nih.gov/canvass), in collaboration with academic and industry researchers, for quantitative high-throughput screening (qHTS) across a diverse set of cell-based and biochemical assays. The pure (>85% purity by liquid chromatography/mass spectrometry [LC/MS]) Canvass library of 346 natural products were submitted by 45 academic laboratories and companies around the world. We collected pure natural products to circumvent deconvolution and structure elucidation due to time and resource limitations. The library was formatted into 1536-well plates and evaluated in 50 qHTS (in an 11-pnt concentration series) bioassays with broad scope of disease-relevant mechanisms. The resulting data set from 50 different assays was then systematically analyzed to identify overall trends and specific natural products with interesting biological activities. Reported herein are the results of each individual qHTS and their corresponding assay protocol. This assay uses ATP (luminescence) content to measure the cytotoxiciy of compounds on SDT dog glioma cancer cell line. National Center for Advancing Translational Sciences (NCATS), Rockville, MD National Institute of Health (NIH), Bethesda, Maryland
Cancer Cell Toxicity qHTS protocol: for cell lines G06, J3T, and SDT. 1. In a 1536 well, tissue culture treated white solid bottom plates (Corning 7494), 5 uL of SDT cell solution (final concentration of 500 cells / well) was dispensed using the Multidrop Combi dispenser (Thermo Fisher Scientific) into columns 2, 3, 5-48. 2. Control and Compounds were pin transferred (~23 nL volume) to the assay plates via Wako Pin-tool (Wako Automation, Richmond VA) equipped with a 1536 pin head. The compounds were transferred to columns 5-48 resulting in a final concentration ranging from 0.17 nM to 103 uM. Dose response titration of Bortezomib was pin transferred into column 2 (1mM; 1:2 dilution; 16 points) resulting to a final concentration range of 0.1 nM - 4.6 uM. 3. The assay plates were further incubated in the at 37C, 5% CO2, 95% Rh for 72 hr. 4. After incubation, 3 uL of CellTiterGlo reagent (Promega) was added to the assay plates (column 1-48, rows 1-32) and centrifuged for 15 sec at 1000 rpm to remove bubbles. 5. Luminescence signal was acquired via the ViewLux plate reader (PerkinElmer) using a clear emission filter, 2 sec exposure, and 1x binning settings.
Potency is read from the fitted curve at half-maximal effect.

Row | SMILES | Potency
1 | CCC[C@H]1CC[C@H]2[C@H](C)CCC[C@H]2N1 | inactive
2 | C=C1[C@@H](C)[C@H]2[C@H](Cc3ccccc3)NC(=O)[C@]23OC(=O)/C=C/[C@H](O)CCC[C@@H](C)C/C=C/[C@H]3[C@@H]1O | 2640 nM (active)
3 | CNCCc1ccccc1 | 46.9 nM (active)
4 | CC=C1CN(C=O)[C@H]2C[C@@H]1[C@@H](C(=O)OC)[C@@]13CCOC21Nc1ccccc13 (some centres not stated) | inactive
5 | CCN1C[C@]2(C)CC[C@@H](O)[C@]34C1[C@H](C[C@H]23)C12CCC(CC14)[C@](O)(CO)[C@H]2O (some centres not stated) | inactive
6 | COC(=O)C1=C2Nc3ccccc3[C@@]23CCN2CC(C(C)=O)C1C[C@H]23 (some centres not stated) | inactive
7 | C[C@@H]1CC[C@@H](c2ccoc2)N2C[C@@]3(CC[C@@H]12)CS[C@@]1(CC[C@H]2[C@H](C)CC[C@@H](c4ccoc4)N2[C@@H]1O)C3 | 6620 nM (active)
8 | CCC(=O)CCCCC[C@@H]1NC(=O)[C@H]2CCCCN2C(=O)[C@H]([C@@H](C)CC)NC(=O)[C@H](Cc2cn(OC)c3ccccc23)NC1=O | 1050 nM (active)
9 | CO[C@@H](/C=C/CC/C=C/C(=O)O)[C@@H](O)[C@H](C)[C@@H](O)/C(C)=C/[C@H](C)C(=O)CCCC1CC(=O)NC(=O)C1 | inactive
10 | COc1ccc2c(c1)[nH]c1c(C)nccc12 | 24100 nM (active)
11 | O=C(c1ccccc1O)c1[nH]c(Cl)c(Cl)c1-n1c(C(=O)c2ccccc2O)cc(Cl)c1Cl | 2350 nM (active)
12 | CNCCc1ccc(O)cc1 | inactive
13 | CO[C@@H](/C=C/CC/C=C/C(=O)O)[C@@H](O)[C@H](C)/C=C(\C)[C@@H](O)[C@H](C)C(=O)CCCC1CC(=O)NC(=O)C1 | inactive
14 | CCCC[C@@H]1CC[C@H]2CCCC(CCC)N12 (some centres not stated) | inactive
15 | CC(=O)N[C@H]1CCN2CCC[C@H]12 | inactive
16 | CCCCC[C@@H]1OC(=O)[C@@H](C)N(C)C(=O)[C@H](CCCCC)OC(=O)C(C)N(C)C(=O)[C@H](CCCCC)OC(=O)[C@@H](C)N(C)C(=O)[C@H](CCCCC)OC(=O)C(C)N(C)C1=O (some centres not stated) | 16600 nM (active)
17 | COc1ccc(C23Oc4cc(OC)cc(OC)c4[C@](O)([C@H](c4ccccc4)C2C(=O)NCCCCNC(=O)c2ccccc2)[C@@H]3O)cc1 (some centres not stated) | inactive
18 | CC1=CC2CC[C@@H]3[C@@H](C)C[C@H](C)[C@@H](C1)N23 (some centres not stated) | inactive
19 | CC[N@@+]1([O-])C[C@]2(C)CC[C@@H](O)[C@@]34C5C[C@H]6CC[C@@]5(C(C[C@H]23)C41)[C@H](O)[C@@]6(O)CO (some centres not stated) | inactive
20 | NCCc1ccccc1 | inactive
21 | C[C@]12CC(O)C3[C@@H](CCC4C[C@@H](O)CC[C@@]43CO)[C@@]1(O)CCC2C1=CC(=O)OC1 (some centres not stated) | 2640 nM (active)
22 | CC1=CC(=O)C2=C(C)C[C@H](O)[C@@H]3[C@H](OC(=O)[C@@H]3C)[C@@H]12 | inactive
